According to publication PMC7819943, “Rice protein-binding microarrays: a tool to detect cis-acting elements near promoter regions in rice”:
Whole data set: some 39,000 sequences, median “fluorescence intensity (a.u.)” near 4,300, cut for the highest 2% near 39,000. Many of the other results were omitted from the sample, so the highest values are more common in it than they were.

molecular target: T1, OsSMF1 (Oryza sativa, UniProt Q6ZLB0 1-436); assay: protein-binding microarray (RPBM); PBS, 2% BSA, 51.3 ng/ul salmon testes DNA, 50 uM zinc acetate, 200 nM TF, 25 C, 1 h; high values mean tight binding; conditions: protein: recombinant; tags: N-terminal polyhistidine and DsRed monomer fusion (pET32a); chain copies: 2; label: CyDye5-dUTP incorporated in the synthesized complementary strand; 3' TTTTT single-stranded linker to array surface; dsDNA, one strand shown
T1 sequence: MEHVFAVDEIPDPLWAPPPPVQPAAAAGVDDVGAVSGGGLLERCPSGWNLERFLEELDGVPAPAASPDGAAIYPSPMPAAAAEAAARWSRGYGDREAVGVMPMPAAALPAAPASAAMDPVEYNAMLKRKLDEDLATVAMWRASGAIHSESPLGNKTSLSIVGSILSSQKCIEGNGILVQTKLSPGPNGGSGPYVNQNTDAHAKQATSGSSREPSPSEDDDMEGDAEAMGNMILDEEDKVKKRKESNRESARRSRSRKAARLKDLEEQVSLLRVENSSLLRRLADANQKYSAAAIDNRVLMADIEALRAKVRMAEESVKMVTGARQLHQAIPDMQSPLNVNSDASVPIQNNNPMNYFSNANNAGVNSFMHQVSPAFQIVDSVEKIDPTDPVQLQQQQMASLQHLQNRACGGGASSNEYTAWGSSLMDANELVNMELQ
Method in brief: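 Transcription factors, each fused N-terminally to a polyhistidine tag and DsRed, were expressed in E. coli BL21-CodonPlus and purified on Ni–NTA. A custom Agilent array was made double-stranded by primer extension with Cy5-dUTP and blocked with 2% BSA. It was incubated with 200 nM protein in PBS, 2% BSA, salmon testes DNA and 50 µM zinc acetate at 25 °C for 1 h, then washed. The binding signal is per-feature fluorescence intensity (arbitrary units) read on an Axon 4000B scanner.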

| Sequence | binding signal |
| --- | --- |
| TAGCCGTTAGTGCCACGTGGCGCCTTCCCATTCGACCGCCCGGAGTCACCTAGTGCAG | 40600 fluorescence intensity (a.u.) |
| TTTTAGTATATTTATATACTTTGTGCAAGGTGACATGTACCGGAGTCACCTAGTGCAG | 3440 fluorescence intensity (a.u.) |
| TCCACCTGGGTTCAAATCCTAGATTTGACACGGGTGCTCGCGGAGTCACCTAGTGCAG | 4830 fluorescence intensity (a.u.) |
| TTGCAGCAGAATACTTACCACGACAGAATTTGAGGATCTACGGAGTCACCTAGTGCAG | 29500 fluorescence intensity (a.u.) |
| CTCGACATTGCTGGCAATGCCTGGGAGATTGCTTGCCATGCGGAGTCACCTAGTGCAG | 3180 fluorescence intensity (a.u.) |
| CGATGGCTGCCACTGCCAACGTCAAGCTCCTCTCCGACGGCGGAGTCACCTAGTGCAG | 3850 fluorescence intensity (a.u.) |
| TCCAAAAGTTCTTGATGTGGCATGGTGGACATGAATTTGTCGGAGTCACCTAGTGCAG | 5240 fluorescence intensity (a.u.) |
| GAGTTTAATTAATTAATTTCTTAAAATTGATGTCATCACACGGAGTCACCTAGTGCAG | 3140 fluorescence intensity (a.u.) |
| CATCTAATTGCCACATAAGCGCCACGTCAACGACACGTTGCGGAGTCACCTAGTGCAG | 41300 fluorescence intensity (a.u.) |
| TCCAGATCTTGGCGCCGCCGGATCCCGTCAGTCTCCACAACGGAGTCACCTAGTGCAG | 48300 fluorescence intensity (a.u.) |
| AGACACAGCACACCCACTCACTCTGCTCACTCTCCCATACCGGAGTCACCTAGTGCAG | 39100 fluorescence intensity (a.u.) |
| TATTTTGGAAAATGAGTCACAGGGTTATTGTAGCTTTGAACGGAGTCACCTAGTGCAG | 9390 fluorescence intensity (a.u.) |
| CCCATTGATGCTACAGAGAGTCCACGTCACCCTCGTCTGCCGGAGTCACCTAGTGCAG | 42800 fluorescence intensity (a.u.) |
| CGCGCCGTCGTCCAGCCACCGTCACGCCGCGCGGGGCGCCCGGAGTCACCTAGTGCAG | 3830 fluorescence intensity (a.u.) |
| CACTGTCCATCCATGGTGGTGGTCAGACAACCCCAGCACACGGAGTCACCTAGTGCAG | 3990 fluorescence intensity (a.u.) |
| CTCTCTTCCTCTCTCTCTCCTCCGCGTAGGATTTAGCCTGCGGAGTCACCTAGTGCAG | 3880 fluorescence intensity (a.u.) |
| AAGCTTACAACATGTTCTATAATTTATTTAATTCTACAAACGGAGTCACCTAGTGCAG | 45700 fluorescence intensity (a.u.) |
| TCGGCCAATGCGGAGCCGTCAGCTCTCCGCTGCTCGGCTACGGAGTCACCTAGTGCAG | 44400 fluorescence intensity (a.u.) |
| CTTGCCGTCGACGCGAAGGAACCGCCACCCGACGTCAGCTCGGAGTCACCTAGTGCAG | 5610 fluorescence intensity (a.u.) |
| GCAATCTCATGATTCATGCAGCTTTGTAGCAATGTGTGCTCGGAGTCACCTAGTGCAG | 3140 fluorescence intensity (a.u.) |
| TCACTTCTCTCCTCCACATGTGCATACAACTGACTTATAACGGAGTCACCTAGTGCAG | 4660 fluorescence intensity (a.u.) |
| TACTTTCGTTTGCAAATATGCGGAATGATGGGGCTGTTTCCGGAGTCACCTAGTGCAG | 3700 fluorescence intensity (a.u.) |

| Sequence | binding signal |
| --- | --- |
| GCAGCATAGTTAGCTTTATATCTGTTTTACGTCATCACCACGGAGTCACCTAGTGCAG | 6330 fluorescence intensity (a.u.) |
| AATTTACAAGGTAAAATTTTATACCACCTTATATACTTTGCGGAGTCACCTAGTGCAG | 4160 fluorescence intensity (a.u.) |
| CGCATCCCGGCCCATCCGCCTCGTCAGCGGCGGCGCACCACGGAGTCACCTAGTGCAG | 10800 fluorescence intensity (a.u.) |
| ACGTTTACTCCCAGTACACACAAGACACTACTAGCTTAGACGGAGTCACCTAGTGCAG | 3420 fluorescence intensity (a.u.) |
| GGATAAGTGCCCCTACCAATAGGTGGACCCTTGTCACTGGCGGAGTCACCTAGTGCAG | 19300 fluorescence intensity (a.u.) |
| ACTCCCTCGACGGTTTTGGAGGGCGATTTTGCTGACGTGGCGGAGTCACCTAGTGCAG | 47600 fluorescence intensity (a.u.) |
| ATTCCATATTTCCATTCCACACGTCTTGAGAGCTAATCTTCGGAGTCACCTAGTGCAG | 3400 fluorescence intensity (a.u.) |
| GGCGGTTTTGGATGACGTGGTGCCTACGTGGCTAATTTGACGGAGTCACCTAGTGCAG | 35600 fluorescence intensity (a.u.) |
| TAGTAGTACTATGTAACCGGTACAGTCACCAAAACAGGGTCGGAGTCACCTAGTGCAG | 5260 fluorescence intensity (a.u.) |
| CGCCGCCGGCCGCGCCGCCGCTGCCGCCGTCGCCCCGCGCCGGAGTCACCTAGTGCAG | 3450 fluorescence intensity (a.u.) |
| TCCTTCGATTCCAAGCATATAGTAATATATGACACGATGCCGGAGTCACCTAGTGCAG | 5000 fluorescence intensity (a.u.) |
| CTGCTCCACGCATTCACCAACGCTCCCTGCGATGTTTTAGCGGAGTCACCTAGTGCAG | 4260 fluorescence intensity (a.u.) |
| TCCCGCTCACCACCACGCCACGTCACCGATCCGCGCAACCCGGAGTCACCTAGTGCAG | 22400 fluorescence intensity (a.u.) |
| GATCGAGCGGCAGGCCAGCAGTAACCTGGCCGAGAAGTTGCGGAGTCACCTAGTGCAG | 64500 fluorescence intensity (a.u.) |
| TCATCCCCTGATCGTCATCAGCATTCTCACCGTCGGCGCTCGGAGTCACCTAGTGCAG | 4690 fluorescence intensity (a.u.) |
| CGTCGCCGTCGCCTCGCCTCGTCACGGCCGCCTCCGCCATCGGAGTCACCTAGTGCAG | 7920 fluorescence intensity (a.u.) |
| CAAGGGAGGAGGGAGAAAGAAAAGGATGGGAGATTTGCTCCGGAGTCACCTAGTGCAG | 3290 fluorescence intensity (a.u.) |
| GCCGTGGGAATGGCTGAGGATTAGTGCGCCACGTCAGCAACGGAGTCACCTAGTGCAG | 37300 fluorescence intensity (a.u.) |
| GAGTTTGATAGCTTAGCAGAAATAGTTTTGCTGACGTGGCCGGAGTCACCTAGTGCAG | 40700 fluorescence intensity (a.u.) |
| TTTCCAATCACGTATTCCGGACAAAGGCCTAAACCTGCTCCGGAGTCACCTAGTGCAG | 35800 fluorescence intensity (a.u.) |
| GGGGAAGGAGAAGAGGAAGGAGAGGGGAGGAGGAGGAGGGCGGAGTCACCTAGTGCAG | 3770 fluorescence intensity (a.u.) |
